Source: PubChem
Hits are enriched below; roughly 3.8% of the tested compounds scored in any of these assays.
KCNH2 3.1 block: blocks the human KCNH2 3.1 channel isoform. U2OS KCNH2 3.1, thallium flux FluxOr; stronger effect = lower value. activity change, % (tested at about 1.8 µM). actives 0.95% (n = 340,000). AID 720553;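 active = maximum activity change below -70%; inconclusive = maximum activity change from -70% to -50%; inactive = maximum activity change above -50%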;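 also: thallium influx rate constant from kinetic fluorescence after stimulation buffer; % is scaled to controls: 0 for no effect and ±100 for the full control effect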
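Kinetic fluorescence (2 min after stimulation buffer) measures Tl+ influx through KCNH2 3.1 expressed by viral transduction in U2OS cells; the rate constant is normalized against DMSO controls serving as positive and negative references.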
MBNL1-CUG inh: inhibitors of human MBNL1 binding to CUG repeat RNA. actives 0.036% (n = 280,000). Potency, µM (highest dose often 57.5 µM), inactives show at the top dose activity change, negative = inhibition, actives largely listed as inhibitors. TR-FRET MBNL1-His/biotin-(CUG)12 binding, 665/545 ratio. Q9NR56. AID 2675; active = well fitted inhibition curve with a large enough effect in the signal ratio, with a control signal flat, not every such curve was filed as active; inconclusive = small, poorly fitted or top-dose-only effect, or effect the other way, or a change in a side signal; inactive = no such curve, though single readings can be large or run the other way; the % refers to the signal ratio; also: potency is read from the fitted curve at half-maximal effect; % is scaled to controls: 0 for no effect and ±100 for the full control effect
Target sequence (Q9NR56 whole entry, looked up): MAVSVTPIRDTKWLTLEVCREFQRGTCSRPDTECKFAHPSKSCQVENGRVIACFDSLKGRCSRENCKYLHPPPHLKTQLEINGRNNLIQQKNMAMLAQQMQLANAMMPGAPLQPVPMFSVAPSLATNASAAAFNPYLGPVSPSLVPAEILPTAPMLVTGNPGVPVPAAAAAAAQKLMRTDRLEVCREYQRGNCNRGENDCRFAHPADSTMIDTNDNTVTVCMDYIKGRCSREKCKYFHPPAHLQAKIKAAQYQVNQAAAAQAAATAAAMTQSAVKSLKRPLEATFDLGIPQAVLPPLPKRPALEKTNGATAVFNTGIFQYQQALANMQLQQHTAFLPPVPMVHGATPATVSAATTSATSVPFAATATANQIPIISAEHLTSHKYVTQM
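MBNL1-His + Biotin-(CUG)12, cpd titration 92 nM–58 uM; Tb anti-His Ab 0.055 ng/ul, SA-XL665 5 nM (final); 60 min RT; ratiometric 665/545 nm, Ex 340 nm; normalized to buffer and full-complex controls.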
VDR inhibitor: inhibitors of human vitamin D receptor | P11473 | VDR-SRC2-3 peptide fluorescence polarization, 2 h | Potency, µM, for the others: max response, negative = inhibition, usual class: inhibitors | actives 0.93% (n = 400,000); also: potency is read from the fitted curve at half-maximal effect; % is scaled to controls: 0 for no effect and ±100 for the full control effect
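Compounds are added to VDR with labelled SRC2-3 coactivator peptide and held 2 h at room temperature. Inhibition of the VDR–peptide interaction is then read as a change in fluorescence polarization.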
PLK1 PBD inh: blocks phosphopeptide binding to human PLK1 polo-box domain | P53350 | Plk1 PBD binding of FITC phosphopeptide, fluorescence polarization | Potency, µM, without a hit: max response, negative = inhibition, hits mostly inhibitors | actives 2.8% (n = 360,000); also: potency is read from the fitted curve at half-maximal effect; series mostly up to about 57 µM; % is scaled to controls: 0 for no effect and ±100 for the full control effect; nearly all actives have a fitted effect of over 65% in size
CBFb-RUNX1 inh: inhibitors of human CBF-beta and RUNX1 interaction; Q01196+Q13951; AlphaScreen CBFb-His/RUNX1-biotin binding, biochemical; Potency, µM (series often up to 59.8 µM), for inactives: at the highest dose activity, negative = inhibition, hits mostly inhibitors; 230,000 tested, under 10 active; also: % of control where 0% means no effect
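CBF-beta (His) and RUNX1 (biotin), 30 nM each; 20 min preassociation; + compound, 15 min; + beads 50 ng each (Ni, streptavidin), 90 min; RT; AlphaScreen read.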
hERG WT inh: inhibitors of human wildtype KCNH2 potassium channel | Q12809 | actives 0.37% (n = 340,000) | AID 720551 | activity change, % at 1.84 µM | U2OS, BacMam KCNH2, thallium flux FluxOr; stronger effect = lower value;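 active = maximum activity change below -70%; inconclusive = maximum activity change between -70% and -50%; inactive = maximum activity change above -50%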; also: % is scaled to controls: 0 for no effect and ±100 for the full control effect
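U2OS cells transduced with wild-type KCNH2 virus are loaded with FluxOr dye for 45 min, and thallium flux is measured in kinetic reads before and after stimulation buffer. Rate constants are normalized to DMSO controls.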
TbPYK confirm: confirmation of Trypanosoma brucei pyruvate kinase inhibitors. actives 67% (n = 890). recombinant TbPYK, Kinase-Glo ATP luminescence. shares compounds with PLK1 PBD inh. AID 720569. Potency, µM (top dose mostly 76.9 µM), inactives show at the top dose activity change, negative = inhibition, usual class: inhibitors; also: potency is read from the fitted curve at half-maximal effect; % is scaled to controls: 0 for no effect and ±100 for the full control effect; nearly all actives have a fitted effect of over 70% in size
TbPYK ADP-Glo: orthogonal confirmation of Trypanosoma brucei pyruvate kinase inhibitors; Potency, µM (top dose mostly 76.9 µM), for inactives: at the top dose activity change, negative = inhibition, hits mostly inhibitors; shares compounds with PLK1 PBD inh; actives 62% (n = 890); recombinant TbPYK, ADP-Glo luminescence, 60 min; AID 720584; also: potency is read from the fitted curve at half-maximal effect; % is scaled to controls: 0 for no effect and ±100 for the full control effect; nearly all actives have a fitted effect of over 75% in size
* hit, by the source's call; i = inactive; ? = inconclusive; nt = no result shown; [ ] = another dose, or the depositor's remark. Unless noted, calls follow the shape of the dose curve; as a rule, active = well fitted curve in the direction sought with a large enough effect; inconclusive = small, poorly fitted or top-dose-only effect, or another doubt; inactive = no such curve, though single readings can be large; an effect the other way counts as inactive or inconclusive.

SMILES	KCNH2 3.1 block	MBNL1-CUG inh	VDR inhibitor	PLK1 PBD inh	CBFb-RUNX1 inh	hERG WT inh	TbPYK confirm	TbPYK ADP-Glo
Cc1ccc(/C=C2\C(=O)NC(=S)N(c3ccc(F)cc3)C2=O)s1	5.8	113.0%	35.5µM*	1.34µM*	-1.1%	3.1	12.6µM*	?
O=C1NC(=O)N(c2ccc(F)cc2)C(=O)/C1=C/c1ccc(N2CCOCC2)cc1	-0.8	0.7%	-25.4%	11.9µM*	-1.7%	-4.1	?	?
O=C1NC(=O)N(c2cccc(Cl)c2)C(=O)/C1=C\c1ccc(Sc2nc3ccccc3[nH]2)o1	nt	36.0%	?	2.67µM*	?	8.2	15.8µM*	15.8µM*
O=C1NC(=S)NC(=O)C1C/C=C/c1ccccc1	-0.8	0.0%	79.4µM*	10.6µM*	-3.0%	-1.4	8.91µM*	11.2µM*
O=C(O)CCn1cc(C=C2C(=O)NC(=S)NC2=O)c(-c2cc3ccccc3oc2=O)n1	-23.5	16.1%	?	10.6µM*	4.5%	-5.7	5.62µM*	10µM*
Cc1cc(/C=C2\C(=O)NC(=O)N(c3ccc(Br)cc3)C2=O)c(C)n1C	7.4	7.2%	13.6%	-2.4%	3.8%	-7.2	nt	nt
O=C(O)c1cc2ccccc2oc1=O	-17.6	?	4.4%	4.4%	7.4%	2.2	nt	nt
COc1ccc(N2C(=O)CS(=O)C(c3ccccc3)C2=O)cc1 (stereo unspecified)	-1.5	-11.8%	35.5µM*	2.38µM*	-3.8%	i	12.6µM*	25.1µM*
Oc1cc(Cl)ccc1Cl	nt	nt	nt	nt	4.2%[21.7 µM]	nt	nt	nt
Cc1ncoc1C(=O)NCC1=C(c2ccc(S(C)(=O)=O)cc2)C[C@@H]2CC[C@H]1N2Cc1ccco1	-36.5	nt	nt	-4.4%	nt	-6.1	nt	nt
C[S@@](=O)CCCCN=C=S	nt	nt	?	nt	13.9%	nt	nt	nt
CCN(CC)c1ccc(/C=C2\C(=O)NC(=S)N(c3ccc(OC)cc3OC)C2=O)o1	-0.4	nt	8.4%	121.3%	nt	-3.8	nt	nt
CN[C@@H]1C[C@H](c2ccc(Cl)c(Cl)c2)c2ccccc21	nt	nt	?	nt	12.6%[21.7 µM]	nt	nt	nt
COc1ccc(N2C(=O)/C(=C/c3cccs3)C(=O)NC2=S)cc1	19.5	1.9%	-2.1%	2.12µM*	4.4%	3.6	15.8µM*	25.1µM*
COc1ccc(N2C(=O)/C(=C/c3ccc(N(C)C)o3)C(=O)NC2=S)cc1	1.4	?	-0.5%	105.6%	nt	-23.1	?	?
Cn1c(O)c(/C=C2\C=c3ccccc3=NC2=O)c(=O)n(C)c1=O	-1.5	23.0%	79.4µM*	?	nt	-10.4	?	15.7%
O=C1NC(=O)N(c2ccc3c(c2)OCO3)C(=O)/C1=C\c1ccc(-c2ccccc2C(=O)O)o1	18.1	9.0%	?	2.99µM*	?	24.1	12.6µM*	?
O=C1N=NC2=C1c1c3ccccc3c(O)n1CC2	-2.3	?	-9.4%	-2.5%	9.8%	1.0	nt	nt
CC[n+]1c(/C=C/C=C/c2ccc(N(C)C)cc2)sc2ccccc21	-20.8	nt	-154.2%	-0.3%	-16.7%	-9.2	31.6µM*	9.8%
CNC(=O)[C@@H]1C[C@H]1[C@@H](NP(=O)(c1ccccc1)c1ccccc1)c1ccccc1	nt	nt	nt	nt	16.1%	nt	nt	nt
CCOC(=O)C1CCN(/C=C2/C(=O)NC(=S)N(c3ccccc3F)C2=O)CC1	3.1	3.5%	-14.2%	-0.3%	1.0%	-0.3	nt	nt
CCCCCn1c(N)c(C(=O)NCc2cccs2)c2nc3ccccc3nc21	-18.9	6.2%	?	-7.1%	3.6%	2.1	nt	nt
CC[C@@]1(O)C(=O)OCc2c1cc1n(c2=O)Cc2cc3ccccc3nc2-1	nt	?	0.4%	nt	0.9%	nt	nt	nt
